Assay outcomes from PubChem.
CHO-K1 Ca antag – M1 antagonist counterscreen hit in parental CHO-K1 cells; AID 602250; ATP-induced calcium, Fluo-8 fluorescence; actives 0.6% (n = 360,000); inhibition, % at 3 µM;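 active = inhibition above a per-plate cutoff, the plate's mean sample inhibition plus 3 SD, cut at about 24% in these data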
M1 ag – human M1 muscarinic receptor agonists, primary screen, Fluo-8 calcium fluorescence, CHO-K1 cells, HTS. Muscarinic acetylcholine receptor M1 (Homo sapiens), P11229. CHO-K1 hM1, agonist mode; 0% DMSO, 100% acetylcholine EC100. activation, % at 3 µM. actives 0.33% (n = 360,000). AID 588814, 2011;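 active = activation above the run's mean compound activation plus 3 SD, cut at about 16% in these data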;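 note: peak over basal fluorescence ratio within a 140 s kinetic read after compound addition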
Target sequence (P11229 whole entry, looked up): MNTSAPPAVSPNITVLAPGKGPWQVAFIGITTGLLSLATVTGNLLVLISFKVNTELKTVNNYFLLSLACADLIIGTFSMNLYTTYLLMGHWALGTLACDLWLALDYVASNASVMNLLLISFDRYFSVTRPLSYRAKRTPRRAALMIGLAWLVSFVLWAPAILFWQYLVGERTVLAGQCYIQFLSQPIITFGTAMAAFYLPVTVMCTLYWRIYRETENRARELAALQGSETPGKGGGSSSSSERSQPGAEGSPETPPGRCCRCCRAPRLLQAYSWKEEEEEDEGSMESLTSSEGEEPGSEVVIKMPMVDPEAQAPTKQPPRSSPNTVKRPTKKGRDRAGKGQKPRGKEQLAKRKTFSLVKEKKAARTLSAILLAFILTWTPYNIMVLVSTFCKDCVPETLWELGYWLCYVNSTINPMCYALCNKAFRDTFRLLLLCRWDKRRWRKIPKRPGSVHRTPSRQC
CHRM1 antagonist – human M1 muscarinic receptor antagonists, primary screen, CHO-K1 cells, Fluo-8 calcium fluorescence, 1536-well | Muscarinic acetylcholine receptor M1 (Homo sapiens), P11229 | CHO-K1 hM1, ACh EC80 antagonist | inhibition, % at 3 µM | actives 1.3% (n = 360,000) | AID 588852, 2011;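 active = percent inhibition above its own plate's cutoff, namely the mean of that plate's compound wells plus 3 SD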;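 note: peak over basal fluorescence ratio during 140 s after agonist addition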
M1 PAM – human M1 muscarinic receptor positive allosteric modulators, primary screen, CHO-K1 cells, Fluo-8 calcium fluorescence, 1536-well | Muscarinic acetylcholine receptor M1 (Homo sapiens), P11229 | actives 0.088% (n = 360,000) | activation, % at 3 µM | CHO-K1 hM1, ACh EC20; 0% = ACh EC20, 100% = maximal ACh | AID 588819, 2011; in the data active = activation above about 19%, passing the limit was not always enough
CHO-K1 Ca PAM – nonselective calcium activators in parental CHO-K1 cells, primary screen, counter-screen for M1 PAM project, cell-based, Fluo-8 calcium fluorescence, full deck, 1536-well. actives 0.02% (n = 360,000). ATP EC20; 0% at ATP EC20, 100% at ATP max. AID 602247, 2012. activation, % at 3 µM;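 active = activation above the run cutoff, the mean activation of all test compounds plus 3 SD, cut at about 40% in these data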;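 note: peak over basal fluorescence ratio in a 140 s read after ATP addition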
M1 ag parental – counter-screen for M1 agonists: effect in parental CHO-K1 cells | AID 602248, 2012 | actives 0.48% (n = 360,000) | Fluo-8 calcium fluorescence; scaled to maximal ATP response, vehicle zero | activation, % at 3 µM; in the data active = activation above about 15%;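 note: untransfected CHO-K1 host cells lacking M1 receptor as counterscreen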
Each line names hits and unclear results; the compound was inactive in the other large screens. A selection: hits, their analogues and other compounds. The true share with any hit is near 2.4%.

Cc1cccc(NS(=O)(=O)c2c(C)[nH]c(C)c2C(=O)N2CCCC2)c1	none
Cc1cc(C)n(CCC(=O)Nc2ccc3c(c2)OCCO3)n1	none
CN1CCC(OC(=O)c2ccc(Cl)cc2Cl)CC1	none
CSc1ncccc1C(=O)OCC(=O)NC1CCS(=O)(=O)C1 (stereo unspecified)	M1 ag parental 16.4
CCC1CCCCN1CCCNC(=O)c1ccc2c(c1)N(Cc1ccc(F)cc1)C(=O)c1ccccc1S2=O (stereo unspecified)	CHRM1 antagonist 71
CCN(CC)c1ccc(/C=N/N2CCOCC2)cc1	none
O=C(C1CCCO1)N1CCN(c2ccccn2)CC1 (stereo unspecified)	none
COc1ccccc1C(CNC(=O)c1ccc(NS(=O)(=O)c2ccc(F)c(C)c2)cc1)N(C)C (stereo unspecified)	M1 ag 28
COc1ccc(-c2sc3cc4c(cc3c2-c2ccc(OCCN3CCCCC3)cc2)OCO4)cc1	none
COc1ccc(Cc2nnc(NC(=O)Nc3ccc(C)cc3)s2)cc1OC	none
COc1ccccc1N(C)S(=O)(=O)c1ccc(C(=O)N2CCCc3ccccc32)cc1	M1 ag parental 16.1
CN(Cc1ccccc1)CC(O)CN(C)Cc1ccccc1	M1 ag 18
Cc1ccc(S(=O)(=O)N2CCCC2C(=O)NCc2ccncc2)cc1 (stereo unspecified)	none
Cc1cc(C)c(C(=O)Nc2ccc(Br)c(C(F)(F)F)c2)c(C)c1	CHRM1 antagonist 65
COc1cc2ccccc2cc1C(=O)N1CCCCC1	none
COc1cc(OC)cc(C(=O)NNC(=O)CCNC(=O)c2ccc(Br)cc2)c1	none
COc1cccc(NC(=O)COC(=O)c2c3c(nc4ccccc24)CCC(C)C3)c1 (stereo unspecified)	CHRM1 antagonist 48.4
COc1ccc(O)c(CN2CCN(C/C=C/c3ccccc3)CC2)c1	none
CCN(CC)CCNC(=O)c1ccc(NC(=O)c2ccc(S(=O)(=O)N3CCCC3)cc2)cc1	none
CCc1ccc(NC(=O)CN2CCc3ccccc3C2)cc1	CHO-K1 Ca antag 24
CC(=O)c1ccc(NC(=O)COC(=O)c2c3c(nc4ccccc24)/C(=C\c2cccs2)CCC3)cc1	none
O=C(C[C@H]1C/C=C\CC[C@H](Cc2ccc(F)cc2)C(=O)OC[C@H]2CCCN2C1=O)N[C@@H](CO)Cc1ccccc1	none
CCc1nnc(NC(=O)CSc2ccc(-c3nc4ccccc4[nH]3)cn2)s1	none
NC(=O)c1ccc(NC(=O)COc2coc(CN3CCc4ccccc4C3)cc2=O)cc1	M1 ag parental 16.0
O=C(NCC(c1ccco1)N1CCCC1)c1cccc(NS(=O)(=O)c2ccccc2)c1 (stereo unspecified)	CHRM1 antagonist 90
CCCCNc1ccc2c3c(cccc13)C(=O)N(CCCC)C2=O	CHO-K1 Ca antag 92.6, M1 ag 295.9, CHRM1 antagonist 90.3, M1 ag parental 348.0
Cc1ccccc1CSc1nn2c(=O)c(C)nnc2s1	CHO-K1 Ca antag 23.8
COCCNC(=O)C1Cc2c(ccc3ccccc23)O1 (stereo unspecified)	none
COc1ccccc1CNS(=O)(=O)c1ccc2c(c1)CC(C)N2C(=O)C1CCC1 (stereo unspecified)	CHO-K1 Ca antag 31.2
CCOC(=O)N1CCN(C(=O)c2nn(C)c3c2CSc2ccccc2-3)CC1	none
c1ccc(-c2cc(CSc3nc4ccccc4[nH]3)on2)cc1	CHRM1 antagonist 21
CCc1c(C(=O)NNC(=O)Nc2ccc3c(c2)OCO3)csc1C	none
CC(=O)c1ccc(NC(=O)CN2C(=O)/C(=C/C=C/c3ccccc3)SC2=S)cc1	none
COc1ccc(CCN2CC(O)=C(c3nc(C)cs3)C2=N)cc1OC	none
COC(=O)c1sccc1NC(=O)c1cc(-c2cc(C)ccc2C)nc2ccccc12	none
CCOc1ccc(NC(=O)c2ccc(CN3CCc4ccccc4C3)cc2)cc1	CHO-K1 Ca antag 26.6, CHRM1 antagonist 39.0
Cc1cccc(C(=O)Oc2ccc(/C=N/NC(=O)c3ccccc3O)cc2)c1	none
CCN1CCN(c2ccc(NC(=O)c3ccc(Cl)c(S(=O)(=O)N4CCCC4)c3)cc2)CC1	CHRM1 antagonist 99
CCc1ccc(-c2nc(CSCC(=O)N3CCN(c4ccccn4)CC3)c(C)o2)cc1	CHO-K1 Ca antag 29
COc1ccc(CCN2C(=O)CSC2=Nc2ccc(C(C)C)cc2)cc1OC	CHRM1 antagonist 40.7
CC(C)(C)C1CCC2(CC1)C(C#N)=C(SCC(=O)Nc1ccccc1)NC(=O)C2C#N (stereo unspecified)	CHO-K1 Ca antag 27.3
Cc1ccccc1OCc1nc2ccccc2c(=O)n1/N=C/c1cn[nH]c1-c1ccccc1	CHRM1 antagonist 29
C1=C(c2ccc(-c3ccccc3)cc2)Nc2ncnn2C1c1ccco1 (stereo unspecified)	CHO-K1 Ca antag 29, M1 ag 120, CHRM1 antagonist 45, M1 ag parental 38
O=C(Cc1ccccc1Cl)c1ccccc1	M1 PAM 32.1
O=C(C1CC1)N1CCc2[nH]c3ccccc3c2C1	none
OCCC1CN(Cc2nc(-c3ccccc3)cs2)CCN1C1CCCC1 (stereo unspecified)	CHRM1 antagonist 45
O=Nc1c(O)n(Cc2ccccc2)c2ccccc12	M1 ag 16.2
CC(C)Cn1c(=O)c2c(nc3n2CC(C)CN3Cc2ccccc2)n(C)c1=O (stereo unspecified)	none
CC1CN(C(=O)c2ccc(S(=O)(=O)Nc3cccc(C(F)(F)F)c3)cc2)CC(C)O1 (stereo unspecified)	M1 ag 25, M1 ag parental 21
C=CCc1ccccc1OCC(O)CN1CCN(c2ccc(C)cc2)CC1 (stereo unspecified)	none
CCCNC(=O)C1(C)CCN(Cc2ccc(Oc3ccccc3)cc2)C1 (stereo unspecified)	none
COC(=O)c1ccc(OCCCCN(C)Cc2ccccc2)cc1	CHRM1 antagonist 31
Cn1cccc1/C=N/n1c(-c2ccco2)n[nH]c1=S	none
COc1ccc(NS(=O)(=O)c2cccc(C(=O)N3CCN(C/C=C/c4ccccc4)CC3)c2)cc1	none
Cc1ccc(S(=O)(=O)N2CCOCC2)cc1NC(=O)COC(=O)CNC(=O)c1ccc(Oc2ccccc2)cc1	CHO-K1 Ca antag 24.7
NCCCC[C@H]1CN=C(N)N1CCC12CC3CC(CC(C3)C1)C2	CHRM1 antagonist 58.6
c1ccn2cc(C34CC5CC(CC(C5)C3)C4)nc2c1	CHRM1 antagonist 54.2
